Measurements from ChEMBL document CHEMBL3988442, “University of Dundee, Small-Polar-MMV Screening Library” (2021).
For some assays here: Measured potencies and affinities stand elsewhere.

Tests used:
Design in all cases: scale not given: direction of the effect not stated beside the values
[1] = target: Protein translocase subunit SecA (Escherichia coli (strain K12)) (UniProt P10408); assay: Assay to Identify E. coli SecA ATPase Inhibitors; format: functional; details: 30 µM
[2] = target: T1, Ubiquitin-activating enzyme e1, putative (Leishmania donovani (strain BPK282A1)) (UniProt E9BSI1); assay: Leishmania donovani Ubiquitin Activating Enzyme (LdE1); format: functional; details: 30 µM
T1 sequence (whole entry): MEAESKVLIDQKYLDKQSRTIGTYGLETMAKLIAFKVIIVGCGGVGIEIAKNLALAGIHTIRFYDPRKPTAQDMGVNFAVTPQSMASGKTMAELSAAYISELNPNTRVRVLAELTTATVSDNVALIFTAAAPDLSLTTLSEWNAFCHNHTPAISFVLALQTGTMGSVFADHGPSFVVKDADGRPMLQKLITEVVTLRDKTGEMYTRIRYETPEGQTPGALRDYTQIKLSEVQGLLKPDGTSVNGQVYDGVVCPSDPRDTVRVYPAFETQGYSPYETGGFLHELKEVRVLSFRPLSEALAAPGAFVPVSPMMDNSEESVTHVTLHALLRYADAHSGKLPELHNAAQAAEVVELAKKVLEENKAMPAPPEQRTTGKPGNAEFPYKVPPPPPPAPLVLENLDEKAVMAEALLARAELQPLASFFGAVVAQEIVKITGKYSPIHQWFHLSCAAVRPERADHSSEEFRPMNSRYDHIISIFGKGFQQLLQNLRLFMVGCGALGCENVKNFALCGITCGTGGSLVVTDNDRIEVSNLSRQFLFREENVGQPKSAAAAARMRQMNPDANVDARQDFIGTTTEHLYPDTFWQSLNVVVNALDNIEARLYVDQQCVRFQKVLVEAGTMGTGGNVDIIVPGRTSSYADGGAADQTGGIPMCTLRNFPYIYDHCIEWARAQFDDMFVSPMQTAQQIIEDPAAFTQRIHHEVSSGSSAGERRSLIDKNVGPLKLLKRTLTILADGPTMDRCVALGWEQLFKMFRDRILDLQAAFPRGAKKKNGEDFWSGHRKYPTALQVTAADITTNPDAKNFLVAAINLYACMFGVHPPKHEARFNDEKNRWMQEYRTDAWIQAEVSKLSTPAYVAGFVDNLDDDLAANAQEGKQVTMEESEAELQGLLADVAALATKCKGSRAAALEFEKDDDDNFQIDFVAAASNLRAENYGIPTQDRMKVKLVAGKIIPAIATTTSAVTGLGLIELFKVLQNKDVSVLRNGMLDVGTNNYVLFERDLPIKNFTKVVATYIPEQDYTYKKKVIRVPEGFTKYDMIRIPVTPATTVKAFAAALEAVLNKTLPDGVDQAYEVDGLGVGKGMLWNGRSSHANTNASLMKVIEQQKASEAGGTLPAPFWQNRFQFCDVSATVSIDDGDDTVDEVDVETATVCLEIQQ

[3] = target: AMP-activated protein kinase, AMPK (Homo sapiens) (UniProt P54646+O43741+P54619+Q9UGJ0+Q9Y478+Q13131+Q9UGI9); assay: AMP-dependent Kinase enzyme assay. An in vitro enzyme assay that detects ADP turnover that is directly proportional to AMPK activity. This uses naive AMPK that is activated during the assay with MK-8722; format: functional; details: 30 µM
[4] = target: Sialic acid-binding Ig-like lectin 9 (Homo sapiens) (UniProt Q9Y336); assay: Hs-Siglec9 ALPHAscreen SOP 20170721; details: 10 µM
Trypanosoma cruzi = assay: Trypanosoma cruzi phosphomannomutase and mannose-1-phosphate guanylyltransferase assay; format: functional; details: 10 µM
[5] = target: T2, Arginase-2, mitochondrial (Homo sapiens) (UniProt P78540); assay: in vitro enzyme assay to detect the production of urea directly proportional to the activity of Arginase II; format: functional; details: 33.3 µM; also: in the data most compounds retested in dose-response had high values
T2 sequence (whole entry): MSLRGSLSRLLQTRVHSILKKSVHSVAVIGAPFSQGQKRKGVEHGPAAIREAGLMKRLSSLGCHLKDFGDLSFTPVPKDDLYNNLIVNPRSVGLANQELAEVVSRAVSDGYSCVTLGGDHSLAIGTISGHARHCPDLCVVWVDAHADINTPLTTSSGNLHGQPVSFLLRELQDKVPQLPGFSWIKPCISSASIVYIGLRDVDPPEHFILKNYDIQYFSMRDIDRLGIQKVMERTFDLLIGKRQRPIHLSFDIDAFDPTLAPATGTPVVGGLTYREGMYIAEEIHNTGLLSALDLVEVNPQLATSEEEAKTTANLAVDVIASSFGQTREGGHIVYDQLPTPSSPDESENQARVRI

[6] = target: T3, Proteasome subunit beta (Trypanosoma cruzi) (UniProt O96673); assay: Trypanosoma cruzi proteasome chymotrypsin-like activity (TcProtChymo) assay.; also: in the data most compounds retested in dose-response had high values; format: functional; details: 9.37 µM
T3 sequence (whole entry): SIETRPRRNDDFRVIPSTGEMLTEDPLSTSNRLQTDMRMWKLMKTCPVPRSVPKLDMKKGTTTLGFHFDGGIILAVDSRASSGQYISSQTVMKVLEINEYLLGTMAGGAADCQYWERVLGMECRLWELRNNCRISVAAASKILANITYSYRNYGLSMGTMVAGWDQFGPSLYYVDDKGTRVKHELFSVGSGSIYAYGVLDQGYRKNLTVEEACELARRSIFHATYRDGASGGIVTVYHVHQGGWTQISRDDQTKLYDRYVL

Homo sapiens = species: Homo sapiens; assay: To identify inhibition of the IFN signalling (Jak-Stat) pathway via expression of an eGFP reporter gene under the control of an IFN-stimulated response element (ISRE) containing MxA promoter.; format: functional; details: 30 µM
[7] = target: T4, Tyrosyl-tRNA synthetase, putative (Trypanosoma cruzi (strain CL Brener)) (UniProt Q4DSP6); assay: Trypanosoma cruzi tyrosyl tRNA synthetase (TcYRS) _High Tyrosine SOP; format: functional; details: 30 µM; also: in the data most compounds retested in dose-response had high values
T4 sequence (whole entry): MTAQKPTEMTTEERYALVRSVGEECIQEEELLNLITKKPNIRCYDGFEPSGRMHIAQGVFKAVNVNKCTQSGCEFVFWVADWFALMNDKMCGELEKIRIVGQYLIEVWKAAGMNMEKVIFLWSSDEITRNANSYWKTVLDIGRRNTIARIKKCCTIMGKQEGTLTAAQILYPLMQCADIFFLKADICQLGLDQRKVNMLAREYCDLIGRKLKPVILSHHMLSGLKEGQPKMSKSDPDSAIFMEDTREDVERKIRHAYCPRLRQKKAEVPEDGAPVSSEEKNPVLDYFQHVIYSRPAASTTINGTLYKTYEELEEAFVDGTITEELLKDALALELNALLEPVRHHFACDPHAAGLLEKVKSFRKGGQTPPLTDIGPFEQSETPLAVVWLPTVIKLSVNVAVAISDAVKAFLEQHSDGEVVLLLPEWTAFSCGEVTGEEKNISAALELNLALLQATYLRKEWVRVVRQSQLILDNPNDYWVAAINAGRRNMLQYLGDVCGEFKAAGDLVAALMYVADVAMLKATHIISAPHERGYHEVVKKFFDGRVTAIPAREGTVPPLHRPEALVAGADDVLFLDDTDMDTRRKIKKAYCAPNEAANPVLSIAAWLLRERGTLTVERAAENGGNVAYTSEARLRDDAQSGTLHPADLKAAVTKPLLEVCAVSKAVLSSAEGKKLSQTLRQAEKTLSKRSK

[8] = target: T4, Tyrosyl-tRNA synthetase, putative (Trypanosoma cruzi (strain CL Brener)); assay: Trypanosoma cruzi tyrosyl tRNA synthetase (TcYRS) SOP; format: functional; details: 30 µM
[9] = target: Chromo domain-containing protein 1 (Saccharomyces cerevisiae (strain ATCC 204508 / S288c) (Baker's yeast)) (UniProt P32657); assay: ScCHD-1 Enzyme Inhibition Assay; format: functional; details: 30 µM; also: in the data most compounds retested in dose-response had high values
Chromo domain-containing protein 1 (Saccharomyces cerevisiae (strain ATCC 204508 / S288c) (Baker's yeast)), sequence (P32657 whole entry, the tested form may be a part): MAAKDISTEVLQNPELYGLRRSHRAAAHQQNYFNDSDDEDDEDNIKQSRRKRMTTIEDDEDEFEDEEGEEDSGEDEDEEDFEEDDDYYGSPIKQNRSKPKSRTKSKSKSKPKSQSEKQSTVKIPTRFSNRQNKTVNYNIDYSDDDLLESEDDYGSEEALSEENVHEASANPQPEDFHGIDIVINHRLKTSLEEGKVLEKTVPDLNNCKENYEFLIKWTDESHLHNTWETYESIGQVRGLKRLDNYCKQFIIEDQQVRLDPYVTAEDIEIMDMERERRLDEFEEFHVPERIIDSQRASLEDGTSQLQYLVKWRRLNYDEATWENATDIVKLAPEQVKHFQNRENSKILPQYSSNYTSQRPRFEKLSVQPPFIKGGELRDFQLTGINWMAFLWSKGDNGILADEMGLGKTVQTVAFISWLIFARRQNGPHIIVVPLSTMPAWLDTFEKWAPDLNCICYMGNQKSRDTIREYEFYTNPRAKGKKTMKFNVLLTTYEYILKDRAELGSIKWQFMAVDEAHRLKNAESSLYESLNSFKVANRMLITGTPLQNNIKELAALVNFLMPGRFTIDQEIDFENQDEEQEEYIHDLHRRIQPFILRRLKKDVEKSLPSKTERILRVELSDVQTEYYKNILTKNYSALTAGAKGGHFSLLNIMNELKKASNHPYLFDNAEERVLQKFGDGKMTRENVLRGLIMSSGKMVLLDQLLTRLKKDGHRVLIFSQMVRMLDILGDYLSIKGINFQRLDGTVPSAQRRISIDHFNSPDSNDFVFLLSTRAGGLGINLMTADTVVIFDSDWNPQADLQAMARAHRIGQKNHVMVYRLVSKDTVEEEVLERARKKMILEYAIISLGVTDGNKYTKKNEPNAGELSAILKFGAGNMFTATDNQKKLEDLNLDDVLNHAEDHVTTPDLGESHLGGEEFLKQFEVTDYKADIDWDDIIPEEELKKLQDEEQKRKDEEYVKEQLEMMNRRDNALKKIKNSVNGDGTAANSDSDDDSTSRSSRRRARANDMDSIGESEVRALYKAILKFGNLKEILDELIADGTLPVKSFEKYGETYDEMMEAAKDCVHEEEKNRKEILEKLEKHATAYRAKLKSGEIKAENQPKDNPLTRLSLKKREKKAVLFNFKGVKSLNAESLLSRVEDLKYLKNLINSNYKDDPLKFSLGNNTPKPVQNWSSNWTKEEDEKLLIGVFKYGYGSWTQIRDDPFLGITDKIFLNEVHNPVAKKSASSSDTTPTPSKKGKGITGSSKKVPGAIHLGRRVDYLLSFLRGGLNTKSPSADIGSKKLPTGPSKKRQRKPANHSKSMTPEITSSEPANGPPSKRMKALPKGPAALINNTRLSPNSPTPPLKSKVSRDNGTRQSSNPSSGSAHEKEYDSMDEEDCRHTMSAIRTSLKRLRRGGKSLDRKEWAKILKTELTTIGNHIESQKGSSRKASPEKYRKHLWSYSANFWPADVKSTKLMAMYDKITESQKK

Protein translocase subunit SecA (Escherichia coli (strain K12)), sequence (P10408 whole entry): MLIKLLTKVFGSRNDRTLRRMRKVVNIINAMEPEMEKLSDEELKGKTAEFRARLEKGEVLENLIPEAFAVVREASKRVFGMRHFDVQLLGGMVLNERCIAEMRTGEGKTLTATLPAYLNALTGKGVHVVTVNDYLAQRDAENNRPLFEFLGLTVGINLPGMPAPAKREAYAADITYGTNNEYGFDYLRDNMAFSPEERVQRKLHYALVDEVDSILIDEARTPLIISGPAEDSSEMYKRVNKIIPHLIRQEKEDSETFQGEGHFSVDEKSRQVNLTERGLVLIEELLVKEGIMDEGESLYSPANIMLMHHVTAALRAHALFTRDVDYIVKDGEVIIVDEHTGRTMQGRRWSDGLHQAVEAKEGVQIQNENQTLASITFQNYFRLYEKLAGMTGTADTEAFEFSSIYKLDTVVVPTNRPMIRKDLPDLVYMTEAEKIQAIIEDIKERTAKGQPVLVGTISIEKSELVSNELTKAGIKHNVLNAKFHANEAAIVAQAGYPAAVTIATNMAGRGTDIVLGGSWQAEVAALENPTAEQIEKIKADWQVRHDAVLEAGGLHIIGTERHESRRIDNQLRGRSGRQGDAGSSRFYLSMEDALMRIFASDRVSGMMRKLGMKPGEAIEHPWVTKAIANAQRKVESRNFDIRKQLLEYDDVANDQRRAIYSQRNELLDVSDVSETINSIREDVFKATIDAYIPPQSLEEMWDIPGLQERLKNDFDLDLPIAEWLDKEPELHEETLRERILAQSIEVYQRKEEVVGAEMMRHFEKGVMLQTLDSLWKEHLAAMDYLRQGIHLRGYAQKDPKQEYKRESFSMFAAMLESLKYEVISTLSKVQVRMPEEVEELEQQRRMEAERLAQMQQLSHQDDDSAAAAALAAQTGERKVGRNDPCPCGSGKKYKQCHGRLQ
Sialic acid-binding Ig-like lectin 9 (Homo sapiens), sequence (Q9Y336 whole entry): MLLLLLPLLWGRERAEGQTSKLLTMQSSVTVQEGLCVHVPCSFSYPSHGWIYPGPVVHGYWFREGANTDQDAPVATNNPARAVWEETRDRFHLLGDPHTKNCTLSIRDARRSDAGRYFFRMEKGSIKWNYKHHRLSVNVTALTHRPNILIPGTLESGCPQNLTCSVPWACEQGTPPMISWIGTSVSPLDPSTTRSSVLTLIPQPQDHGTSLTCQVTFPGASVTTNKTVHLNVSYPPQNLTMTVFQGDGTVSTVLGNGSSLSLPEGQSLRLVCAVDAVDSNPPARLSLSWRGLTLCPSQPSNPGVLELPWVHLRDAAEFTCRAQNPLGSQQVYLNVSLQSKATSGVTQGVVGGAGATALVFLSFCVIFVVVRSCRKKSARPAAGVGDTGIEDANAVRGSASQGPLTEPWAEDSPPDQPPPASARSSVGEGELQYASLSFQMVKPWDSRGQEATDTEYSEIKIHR

Row | Compound | Percent Effect [1] [%] | Percent Effect [2] [%] | Percent Effect [3] [%] | Percent Effect [4] [%] | Percent Effect (Trypanosoma cruzi) [%] | Percent Effect [5] [%] | Percent Effect [6] [%] | Percent Effect (Homo sapiens) [%] | Percent Effect [7] [%] | Percent Effect [8] [%] | Percent Effect [9] [%]
1 | CNC(=O)c1ccc(OC2CCN(S(C)(=O)=O)CC2)c(Cl)c1 | -2.46 | 4.17 | -2.06 | -2.97 | 0.68 | 2.65 | 14.7 | 24.7 | 6.32 | 10.3 | -2.92
2 | Cc1ccc(C(=O)N2CCC(Oc3ccc(F)cc3F)CC2)c(=O)[nH]1 | -4.74 | 5.26 | 3.18 | -2.22 | -7.52 | 1.53 | 8.69 | 43.4 | 0.49 | 4.88 | -4.43
3 | COCCNC(=O)NCc1ccc(OC(C)C)c(F)c1 | -5.47 | 10.5 | -1.85 | 9.7 | 8.5 | -4.68 | 5.67 | 2.01 | 5.42 | 13.6 | 0.0512
4 | CCCNC(=O)COc1ccc(C)cn1 | -4.18 | 11 | -5.89 | 4.96 | 4.76 | -0.798 | 6.59 | -7.03 | 6.25 | -3.7 | -11.8
